Experimental data taken from ChEMBL document CHEMBL1201862, “PubChem BioAssay data set” (2004).
About 2,100 (0.53%) of roughly 400,000 compounds were called active. Not shown: some 14% with an inconclusive outcome. This is one part of a sample in which actives are shown more often than they occur. No rule for the calls is given here.

molecular target: Ataxin-2 (Homo sapiens) (UniProt Q99700); assay: qHTS for Inhibitors of ATXN expression.; type: functional
Sequence (Q99700 whole entry): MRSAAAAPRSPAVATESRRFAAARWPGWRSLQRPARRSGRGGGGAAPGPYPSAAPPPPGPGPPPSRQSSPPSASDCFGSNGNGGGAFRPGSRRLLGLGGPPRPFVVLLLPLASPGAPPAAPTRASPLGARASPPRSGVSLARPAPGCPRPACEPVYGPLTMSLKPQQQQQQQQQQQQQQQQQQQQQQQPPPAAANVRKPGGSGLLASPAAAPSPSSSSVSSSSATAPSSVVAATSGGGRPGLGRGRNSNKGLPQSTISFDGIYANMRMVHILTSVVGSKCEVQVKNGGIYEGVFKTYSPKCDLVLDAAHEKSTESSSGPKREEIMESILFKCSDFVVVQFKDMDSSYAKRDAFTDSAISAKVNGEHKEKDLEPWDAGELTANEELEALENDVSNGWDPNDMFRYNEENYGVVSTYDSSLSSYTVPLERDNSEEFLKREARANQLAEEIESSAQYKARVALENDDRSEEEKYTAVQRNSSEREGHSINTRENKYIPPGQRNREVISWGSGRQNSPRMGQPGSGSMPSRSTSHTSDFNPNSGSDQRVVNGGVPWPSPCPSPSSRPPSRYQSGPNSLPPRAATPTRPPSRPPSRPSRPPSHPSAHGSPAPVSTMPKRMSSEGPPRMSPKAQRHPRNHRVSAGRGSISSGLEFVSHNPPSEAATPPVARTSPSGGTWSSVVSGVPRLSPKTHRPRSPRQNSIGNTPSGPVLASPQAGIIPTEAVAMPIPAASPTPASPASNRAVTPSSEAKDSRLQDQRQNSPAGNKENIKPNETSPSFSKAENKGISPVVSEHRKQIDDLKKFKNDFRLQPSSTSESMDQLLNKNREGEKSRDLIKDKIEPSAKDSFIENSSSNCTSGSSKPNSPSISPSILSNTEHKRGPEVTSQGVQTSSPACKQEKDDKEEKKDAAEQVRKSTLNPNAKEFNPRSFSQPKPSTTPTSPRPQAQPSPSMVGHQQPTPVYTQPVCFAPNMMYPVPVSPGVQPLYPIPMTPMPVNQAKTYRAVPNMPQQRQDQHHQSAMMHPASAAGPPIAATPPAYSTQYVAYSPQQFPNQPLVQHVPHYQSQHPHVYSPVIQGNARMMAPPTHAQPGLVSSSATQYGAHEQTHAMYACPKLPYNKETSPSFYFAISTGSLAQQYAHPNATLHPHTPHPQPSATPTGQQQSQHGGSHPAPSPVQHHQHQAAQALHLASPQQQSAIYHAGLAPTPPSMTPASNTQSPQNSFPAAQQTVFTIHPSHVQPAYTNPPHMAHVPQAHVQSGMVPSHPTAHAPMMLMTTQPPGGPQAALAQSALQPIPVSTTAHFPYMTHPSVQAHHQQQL

Compound | Potency
COc1cccc(C(=O)/C=C2\Sc3ccccc3N2C)c1 | inactive
Cc1cccn2c(=O)c3cc(C#N)/c(=N\C(=O)c4ccncc4)n(CCCOC(C)C)c3nc12 | inactive
CCCCn1cc[n+](-c2nc3ccccc3nc2[N-]S(=O)(=O)c2ccc(Cl)cc2)c1 | inactive
Cc1ccc(C(=O)N2N=C(c3ccc(Br)cc3)CC2c2ccccc2O)cc1 (stereo not given) | 42.3 µM (active)
Cc1ccc(CCNC(=O)C[S+]([O-])Cc2nc(-c3cccs3)oc2C)cc1 (stereo not given) | inactive
S=C(NCCCN1CCOCC1)NC1CC1 | inactive
CCOc1ccc2c(c1)C(N(CCN1CCOCC1)C(=O)Nc1ccccc1)CC(C)(C)O2 (stereo not given) | inactive
CCN(CC)c1cc(C)c2cc(NC(=O)c3cccc(OC)c3)ccc2n1 | 39.8 µM (active)
O=C(CC[C@H]1O[C@@H](n2ccc(=O)[nH]c2=O)[C@H](O)[C@@H]1O)N[C@H](Cc1ccccc1)C(=O)NCCCN1CCCC1=O | inactive
CCOCCCn1c(=N)c(C(=O)NCC2CCCO2)cc2c(=O)n3cc(C)ccc3nc21 (stereo not given) | inactive
CCOc1ccc2nc(N3CCCN(C(=O)Nc4ccccc4C)CC3)c(C#N)cc2c1 | inactive
NC(=O)c1ccsc1NC(=O)Cc1ccc([N+](=O)[O-])cc1 | inactive
O=C(NNC(=O)c1cc(-c2cccnc2)nc2ccccc12)Nc1ccc(Cl)cc1 | inactive
CC1(C)CNc2cc([N+](=O)[O-])ccc2S1 | inactive
Cc1ccc(Cn2ncn(-c3ccccc3)c2=O)cc1 | inactive
O=C(CN(c1ccc(Br)cc1)S(=O)(=O)c1ccc(Cl)c([N+](=O)[O-])c1)NCC1CCCO1 (stereo not given) | 31.6 µM (active)
COC(=O)c1c(N=C(S)NNC(=O)c2ccc(Cl)s2)sc(C(=O)N(C)C)c1C | 39.8 µM (active)
CC(CN1CCCCC1)OC(=O)c1ccco1 (stereo not given) | inactive
O=C(CCNC(=O)c1ccc([N+](=O)[O-])cc1)Nc1nccs1 | inactive
COc1cc(/C=C(\C#N)c2nc3cc(C)ccc3[nH]2)ccc1OCc1ccc(C)cc1 | inactive
O=C(NCC(c1ccco1)N1CCCC1)c1cc(S(=O)(=O)N2CCOCC2)ccc1Cl (stereo not given) | inactive
Cc1cc(Br)ccc1-n1nc(C)c(/C=N/c2cccc3nsnc23)c1O | inactive
NC(Cc1ccc(F)cc1)c1csc(Nc2nccc(C(F)(F)F)n2)n1 (stereo not given) | 39.8 µM (active)
CCN1CCN(Cc2c(O)ccc3cc(-c4ccc(OC)cc4)c(=O)oc23)CC1 | inactive
O=C(Cn1sc2ccccc2c1=O)Nc1ccc(F)cc1 | 31.6 µM (active)

Compound | Potency
CC(C)(C)c1nc(SCC(=O)NCc2cccs2)c2ccccc2n1 | inactive
OCCN(Cc1ccccc1)C(S)=Nc1ccc(F)cc1 | inactive
CCCS(=O)(=O)N1CCN=C1SCc1ccc(C)cc1 | inactive
COc1ccc(C2CC(c3ccc(F)cc3)n3nc(NC(=O)c4ccco4)nc3N2)cc1 (stereo not given) | inactive
Cc1cc2c(cc1C)CSC(c1c(O)ccc3ccccc13)SC2 | 35.5 µM (active)
Cc1cnc(C(=O)OCC(=O)Nc2cccc3ccccc23)cn1 | inactive
COc1cccc(-c2ccc3c(N)c(C(=O)c4ccc(Br)cc4)sc3n2)c1 | inactive
CCOC(=O)NN=C1c2ccccc2-c2nc3nonc3nc21 | 3.77 µM (active)
COC(=O)C(C)N=C(S)N1CCN(c2c(F)cc3c(=O)c(C(=O)O)cn(C4CC4)c3c2OC)CC1C (stereo not given) | inactive
CC(=O)Cn1c(=O)oc2ccccc21 | inactive
COc1cc(/C=N/NC(=O)Nc2cccc3nsnc23)cc(OC)c1OC | inactive
Cc1ccc(/C=N/Nc2ccc3ccccc3n2)o1 | inactive
COc1ccc(S(=O)(=O)N(C)C[C@@H]2OCCCC[C@@H](C)Oc3ccc(NC(=O)NC(C)C)cc3C(=O)N([C@H](C)CO)C[C@@H]2C)cc1 | inactive
CCc1ccccc1N1C(=O)[C@@H]2Cc3ccccc3CN2C1=O | inactive
O=C1OCCN1C(=O)[C@H]1[C@H](c2ccc(F)cc2)C(c2cccc(Cl)c2)=NN1c1ccc(Br)cc1 | inactive
COc1cc(CO)c(Br)cc1OCC(N)=O | inactive
CC(C)C(C)NC(=O)CSc1nnc(-c2c[nH]c3ccccc23)o1 (stereo not given) | inactive
Nc1ncn([C@H]2O[C@@H](CO)[C@@H](O)[C@@H]2O)c(=O)n1 | 5.01 µM (active)
CCN1C(=O)CC(C(C)C)N(C2CCCC2)c2nc(Nc3ccc(C(=O)NC4CCN(C)CC4)cc3OC)ncc21 (stereo not given) | 22.4 µM (active)
CC(C)C[C@H](NC(=O)c1[nH]cnc1C(=O)N[C@H](C)c1ccccc1)C(=O)OC(C)(C)C | 39.8 µM (active)
O=C(NC1CC1)c1cc(-c2ccc(Br)cc2)nc2ccccc12 | inactive
O=C1NCCCC1C(=O)N/N=C/c1ccc(Cl)cc1 (stereo not given) | inactive
O=C(Nc1nc2c(s1)CN(Cc1ccccc1)CC2)C1CCC1 | inactive
Oc1ccc(NCc2cccc(OCc3ccccc3)c2)cc1 | 28.2 µM (active)
O=C(CSc1nc(C2CCCCC2)nc2ccccc12)NCc1ccc2c(c1)OCO2 | inactive
